Assay results published in PubChem BioAssay (Tox21).
Inconclusive results are not listed. Activity calls are given as the source filed them. Unless noted, calls come from the whole dose curve; as a rule, active = well fitted curve in the direction sought with a large enough effect in the repeat runs; inconclusive = weak or mixed curves; inactive = no such curve, though single readings can be large; an effect the other way counts as inactive or inconclusive.

Experiments:
[1] = qHTS assay for small molecules that induce genotoxicity in human embryonic kidney cells expressing luciferase-tagged ATAD5 (AID 651632); conditions: HEK293T ATAD5-luciferase induction, 16 h; series mostly up to 83.3 µM; note: nearly all actives have a fitted effect of over 15% in size; note: potency is the fitted concentration of half-maximal effect
How it was run: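 ATAD5-luc HEK293T, 2,000 cells/well; cpd or DMSO pin-transferred; 16 hr, 37C/5% CO2; Amplite 30 min RT; luminescence.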

[2] = qHTS assay for small molecules that induce genotoxicity in human embryonic kidney cells expressing luciferase-tagged ATAD5 - cell viability (AID 651634; calls by dose curve; note: nearly all actives have a fitted effect of over 25% in size; note: potency is the fitted concentration of half-maximal effect); conditions: HEK293T ATAD5-luc cells viability, CellTiter-Fluor, 15.5 h; series mostly up to 83.3 µM
How it was run: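 Fluorescence from CellTiter-Fluor, reporting protease activity within live cells, served as the viability read-out. HEK293T cells carrying luciferase-tagged ATAD5 had been treated with compound for 15.5 hr at 37C.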

[3] = qHTS assay for small molecule disruptors of the mitochondrial membrane potential - cell viability (AID 720634; calls by dose curve;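 note: human HepG2 liver cancer cells; nearly all actives have a fitted effect of over 20% in size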); conditions: HepG2 viability, ATP luminescence (CellTiter-Glo), 1 h; series mostly up to 83.2 µM
How it was run: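 Cells: HepG2, 2,000/well, attached overnight. Compound 1 hr, 37 C/5% CO2. +m-MPI dye, +CellTiter-Glo 30 min RT. Readout: luminescence (ATP).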

[4] = qHTS assay to test for compound auto fluorescence at 590 nm (red) in HEK293 cells (AID 720679); conditions: red autofluorescence 540/590 nm; series mostly up to 46 µM
How it was run: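 Red channel, Ex/Em 540/590nm; signal expressed as equivalency to Rose Bengal sodium. HEK293, 2,000 cells/well, 10% dialyzed FBS; 23 nL compound pinned after 4-5 hr attachment; overnight 37C/5% CO2 before reading.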

[5] = qHTS assay to test for compound auto fluorescence at 535 nm (green) in HEK293 cells (AID 720680); conditions: green autofluorescence 485/535 nm; series mostly up to 46 µM
[6] = qHTS assay to test for compound auto fluorescence at 590 nm (red) in HepG2 cell free culture (AID 720684); conditions: cell-free medium autofluorescence, red 540/590 nm; series mostly up to 46 µM
How it was run: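 Steps: dispense MEM/10% FBS medium, no cells; pin compound or DMSO vehicle; read red channel, Ex/Em 540/590 nm. Output given as Rose Bengal sodium equivalents.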

[7] = qHTS assay to test for compound auto fluorescence at 460 nm (blue) in HepG2 cell free culture (AID 720685); conditions: Cell-free culture medium, blue autofluorescence 405/460 nm; series mostly up to 46 µM
How it was run: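 Compound (23 nL) or DMSO pinned into cell-free MEM with 10% FBS; blue fluorescence read at 405/460 nm excitation/emission, expressed as auto-fluorescence equivalency to triamterene.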

[8] = qHTS assay to identify small molecule antagonists of the glucocorticoid receptor (GR) signaling pathway - cell viability counter screen (AID 720693); conditions: GR-bla HeLa viability, CellTiter-Glo luminescence, 18 h, with 5 nM dexamethasone present; series mostly up to 58.5 µM; note: nearly all actives have a fitted effect of over 55% in size
[9] = qHTS assay to identify small molecule antagonists of the thyroid receptor (TR) signaling pathway - cell viability counter screen (AID 743064); conditions: GH3.TRE-Luc viability, CellTiter-Fluor, 24 h; series mostly up to 70.3 µM; note: nearly all actives have a fitted effect of over 50% in size; note: potency is the fitted concentration of half-maximal effect
How it was run: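 Fluorescence from CellTiter-Fluor, added after 23.5 h exposure at 37 °C, reported viability of GH3.TRE-Luc cells co-treated with compound and 1 nM T3. Measured in the same wells as the luciferase TR readout.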

[10] = tested on: thyroid hormone receptor (rat, GH3 cells); assay: qHTS assay to identify small molecule agonists of the thyroid receptor (TR) signaling pathway (AID 743066; calls by dose curve); conditions: GH3.TRE-Luc cells, TR agonist luciferase, 24 h; series mostly up to 83.9 µM
[11] = qHTS assay to identify small molecule antagonists of the estrogen receptor alpha (ER-alpha) signaling pathway - cell viability counter screen (AID 743074; calls by dose curve;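 note: HEK293 cells carrying ER-alpha-UAS-bla reporter stimulated with 17beta-estradiol; nearly all actives have a fitted effect of over 45% in size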); conditions: ERalpha-bla HEK293 viability, CellTiter-Glo luminescence, 18 h; series mostly up to 69.4 µM
[12] = qHTS assay to identify aromatase inhibitors - cell viability counter screen (AID 743084); conditions: MCF-7 aro ERE viability, CellTiter-Fluor, 24 h; series mostly up to 70.3 µM;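 note: cells stimulated with testosterone during compound exposure; nearly all actives have a fitted effect of over 55% in size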; note: potency is the fitted concentration of half-maximal effect
[13] = qHTS assay to identify small molecule that activate the aryl hydrocarbon receptor (AhR) signaling pathway - cell viability counter screen (AID 743086); conditions: HepG2-AhR-luc viability, CellTiter-Fluor, 24 h; series mostly up to 70.3 µM; note: nearly all actives have a fitted effect of over 45% in size; note: potency is the fitted concentration of half-maximal effect
How it was run: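 Cytotoxicity counter screen: CellTiter-Fluor signal (30 min, 37 C) in 4000 HepG2 cells/well carrying the DRE-luciferase reporter, following 24 h compound exposure at 37 C.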

[14] = qHTS assay to identify small molecule phospholipidosis (PLD) inducers (AID 1259344; active = well fitted curve in the direction sought with a large enough effect; an effect the other way counts as inactive or inconclusive); conditions: HepG2 phospholipidosis, LipidTOX Red imaging, 24 h; series mostly up to 38.3 µM
How it was run: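 Phospholipidosis is scored by imaging LipidTOX-stained pits in HepG2 cells exposed to compound for 24 h at 37 C; pit counts and integrated intensities per well and per cell serve as outputs.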

[15] = qHTS assay to test for compound auto fluorescence at 535 nm (green) in HepG2 cells (AID 720675); conditions: green autofluorescence 485/535 nm, 1 h; series mostly up to 46 µM
[16] = qHTS assay to test for compound auto fluorescence at 535 nm (green) in HepG2 cell free culture (AID 720686); conditions: Cell-free medium, green autofluorescence 485/535 nm; series mostly up to 46 µM
[17] = qHTS assay to identify small molecule antagonists of the androgen receptor (AR) signaling pathway using the MDA cell line - cell viability counter screen (AID 743041; note: nearly all actives have a fitted effect of over 45% in size); conditions: MDA-kb2 viability, CellTiter-Fluor, 16 h, cells co-treated with R1881 androgen agonist; series mostly up to 70.3 µM
How it was run: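 Cells were plated at 3,000 per well and left 5 h. Compounds in DMSO were then pinned in, followed by R1881. After 16 h at 37C, CellTiter-Fluor fluorescence gave viability.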

[18] = qHTS assay to identify small molecule antagonists of the estrogen receptor alpha (ER-alpha) signaling pathway using the BG1 cell line - cell viability counter screen (AID 743081); conditions: BG1Luc4E2 viability, CellTiter-Fluor, 22 h; series mostly up to 70.3 µM;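 note: compound given together with 17beta-estradiol as the ER stimulus; nearly all actives have a fitted effect of over 45% in size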
Aromatase (Homo sapiens) = Aromatase (Homo sapiens) (UniProt P11511); assay: qHTS assay to identify aromatase inhibitors (AID 743083); conditions: MCF-7 aro ERE, testosterone-driven ERE luciferase, 24 h; series mostly up to 70.3 µM; note: nearly all actives have a fitted effect of over 55% in size
Sequence of Aromatase (Homo sapiens) (P11511 whole entry, looked up): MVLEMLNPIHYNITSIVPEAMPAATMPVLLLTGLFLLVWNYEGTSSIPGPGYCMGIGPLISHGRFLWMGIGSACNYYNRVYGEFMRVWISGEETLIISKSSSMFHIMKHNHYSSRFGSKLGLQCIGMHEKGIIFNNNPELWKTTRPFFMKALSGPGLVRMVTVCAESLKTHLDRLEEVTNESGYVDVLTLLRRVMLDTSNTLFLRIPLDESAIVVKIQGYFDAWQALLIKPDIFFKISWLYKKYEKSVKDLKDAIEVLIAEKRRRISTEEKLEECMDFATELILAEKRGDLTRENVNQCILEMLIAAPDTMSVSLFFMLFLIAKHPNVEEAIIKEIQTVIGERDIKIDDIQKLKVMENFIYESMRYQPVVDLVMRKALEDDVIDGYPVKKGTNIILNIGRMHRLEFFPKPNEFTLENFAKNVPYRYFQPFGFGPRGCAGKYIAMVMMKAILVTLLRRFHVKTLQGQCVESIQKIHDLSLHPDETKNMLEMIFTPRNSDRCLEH

[19] = qHTS assay to identify small molecule antagonists of the thyroid receptor (TR) signaling pathway (AID 743065); conditions: GH3.TRE-Luc, T3-stimulated luciferase inhibition, 23.5 h; series mostly up to 70.3 µM; note: nearly all actives have a fitted effect of over 55% in size; note: potency is the fitted concentration of half-maximal effect
How it was run: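 Antagonism measured as loss of luciferase signal in GH3 cells stably carrying a TRE-luciferase reporter, co-treated with compound and T3 (1 nM final) for 23.5 h at 37 C. Viability was read in the same well by CellTiter-Fluor.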
% is set by controls: 0 for no effect and ±100 for the full control effect.

N#CC(C#N)=Cc1cc(O)c(O)c(O)c1
active: Potency [2] 29.8 µM | Potency [9] 26.6 µM | Potency [12] 26.6 µM | Potency [13] 13.3 µM
inactive: Potency [1] | Potency [3] | outcome [4] | Potency [5] | outcome [6] | Potency [7] | Potency [8] | Potency [10] | Potency [11] | Potency [14]

c1ccc2c(c1)Sc1ccccc1N2C[C@@H]1CN2CCC1CC2
inactive: Potency [1] | Potency [2] | Potency [3] | Potency [15] | outcome [4] | Potency [5] | outcome [6] | Potency [7] | Potency [16] | Potency [8] | Potency [17] | Potency [11] | Potency [18] | Potency (Aromatase (Homo sapiens)) | Potency [12] | Potency [13] | Potency [14]

Oc1ccc2c3c1O[C@H]1[C@@H](O)C=C[C@H]4[C@H](C2)NCC[C@@]341
inactive: Potency [1] | Potency [2] | Potency [15] | outcome [4] | Potency [5] | outcome [6] | Potency [7] | Potency [16] | Potency [8] | Potency [17] | Potency [19] | Potency [10] | Potency [18] | Potency (Aromatase (Homo sapiens)) | Potency [12] | Potency [13] | Potency [14]

CN1C(=O)CC(=O)N(c2ccccc2)c2cc(Cl)ccc21
inactive: Potency [1] | Potency [2] | Potency [3] | Potency [15] | outcome [4] | Potency [5] | outcome [6] | Potency [7] | Potency [16] | Potency [8] | Potency [17] | Potency [9] | Potency [19] | Potency [10] | Potency [11] | Potency [18] | Potency (Aromatase (Homo sapiens)) | Potency [12] | Potency [13] | Potency [14]

C[C@]12CCC(=O)C[C@@H]1CC[C@@H]1[C@@H]2CC[C@@]2(C)[C@H]1CC[C@]2(C)O
inactive: Potency [1] | Potency [2] | Potency [3] | Potency [15] | outcome [4] | Potency [5] | outcome [6] | Potency [7] | Potency [16] | Potency [8] | Potency [17] | Potency [9] | Potency [10] | Potency [11] | Potency [18] | Potency (Aromatase (Homo sapiens)) | Potency [12] | Potency [13] | Potency [14]

COC(=O)[C@H]1[C@@H](OC(=O)c2ccccc2)C[C@@H]2CC[C@H]1N2C
inactive: Potency [1] | Potency [2] | Potency [3] | Potency [15] | outcome [4] | Potency [5] | outcome [6] | Potency [7] | Potency [16] | Potency [8] | Potency [17] | Potency [9] | Potency [19] | Potency [10] | Potency [11] | Potency [18] | Potency (Aromatase (Homo sapiens)) | Potency [12] | Potency [13] | Potency [14]

CC(N)Cc1ccc2c(c1)OCO2 (stereo not given)
inactive: Potency [1] | Potency [2] | Potency [3] | Potency [15] | outcome [4] | Potency [5] | outcome [6] | Potency [7] | Potency [16] | Potency [8] | Potency [17] | Potency [9] | Potency [19] | Potency [10] | Potency [11] | Potency [18] | Potency (Aromatase (Homo sapiens)) | Potency [12] | Potency [13] | PLD induction [14] -3.76% [at 1.53 µM]

CCC1(c2ccccc2)C(=O)NC(=O)N(C)C1=O (stereo not given)
inactive: Potency [1] | Potency [2] | Potency [3] | Potency [15] | outcome [4] | Potency [5] | outcome [6] | Potency [7] | Potency [16] | Potency [8] | Potency [17] | Potency [9] | Potency [19] | Potency [10] | Potency [18] | Potency (Aromatase (Homo sapiens)) | Potency [12] | Potency [13] | Potency [14]

CN1CC[C@@]23CCCC[C@@H]2[C@@H]1Cc1ccc(O)cc13
inactive: Potency [1] | Potency [2] | Potency [3] | Potency [15] | outcome [4] | Potency [5] | outcome [6] | Potency [7] | Potency [16] | Potency [8] | Potency [17] | Potency [9] | Potency [11] | Potency [18] | Potency (Aromatase (Homo sapiens)) | Potency [12] | Potency [13] | Potency [14]

O=P1(N(CCCl)CCCl)NC(OO)CCO1 (stereo not given)
inactive: Potency [1] | Potency [2] | Potency [3] | Potency [15] | outcome [4] | Potency [5] | outcome [6] | Potency [7] | Potency [16] | Potency [17] | Potency [9] | Potency [19] | Potency [10] | Potency [11] | Potency [18] | Potency (Aromatase (Homo sapiens)) | Potency [12] | Potency [13] | Potency [14]

Cc1nnc2n1-c1sc(Br)cc1C(c1ccccc1Cl)=NC2
inactive: Potency [2] | Potency [3] | Potency [15] | outcome [4] | Potency [5] | outcome [6] | Potency [7] | Potency [16] | Potency [8] | Potency [17] | Potency [10] | Potency [11] | Potency (Aromatase (Homo sapiens)) | Potency [12] | Potency [13] | Potency [14]
active: Potency [1] 23.7 µM | Potency [9] 21.1 µM | Potency [19] 26.6 µM

CCCCNC(C)(C)[P+](=O)O
inactive: Potency [1] | Potency [2] | Potency [3] | Potency [15] | outcome [4] | Potency [5] | outcome [6] | Potency [7] | Potency [16] | Potency [8] | Potency [17] | Potency [9] | Potency [19] | Potency [10] | Potency (Aromatase (Homo sapiens)) | Potency [12] | Potency [13] | Potency [14]
